# Hits are enriched below; roughly 2.5% of the tested compounds scored in any of these assays.
# Cruzain inh noDet: qHTS Assay for Promiscuous and Specific Inhibitors of Cruzain (without detergent) | purified cruzain, Z-FR-AMC fluorescence, no detergent | Potency, µM, without a hit: max response, negative = inhibition, usual class: inhibitors | AID 1476, 2009 | Cruzipain (Trypanosoma cruzi), P25779 | 200,000 compounds, 2.3% hits;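 further: plate controls were enzyme without inhibitor for no effect and buffer without enzyme for full effect; nearly all actives have a fitted effect of over 40% in size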
# Target sequence (P25779 123-467 limits assumed): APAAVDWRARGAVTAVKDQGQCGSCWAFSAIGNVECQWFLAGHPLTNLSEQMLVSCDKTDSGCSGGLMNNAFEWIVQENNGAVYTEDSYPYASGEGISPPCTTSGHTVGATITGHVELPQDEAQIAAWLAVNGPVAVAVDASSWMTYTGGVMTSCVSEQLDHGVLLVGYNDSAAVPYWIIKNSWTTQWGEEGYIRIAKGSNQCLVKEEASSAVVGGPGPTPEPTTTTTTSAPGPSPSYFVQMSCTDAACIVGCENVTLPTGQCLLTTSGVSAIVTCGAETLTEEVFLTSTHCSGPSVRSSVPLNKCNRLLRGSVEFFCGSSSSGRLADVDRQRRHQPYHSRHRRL
#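 Detergent-free condition (0.00005% Triton X-100) in acetate buffer pH 5.5 with DTT. 1.5 nM enzyme and compound were pre-mixed 15 min, then 2 uM Z-FR-AMC substrate added; reaction progress from fluorescence change between first and third reads (60 s).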
# Cruzain Triton: qHTS Assay for Promiscuous and Specific Inhibitors of Cruzain (with detergent) | AID 1478, 2009 | 200,000 compounds, 0.43% hits | Cruzipain (Trypanosoma cruzi), P25779 | Potency, µM, for inactives: max response, negative = inhibition, usual class: inhibitors | purified cruzain, Z-FR-AMC fluorescence, 0.01% Triton;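 further: plate controls were neutral wells for no effect and buffer without enzyme for full effect; nearly all actives have a fitted effect of over 40% in size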
#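 Compounds were screened in titration against cruzain (1.5 nM) with 0.01% Triton X-100 to counter colloidal aggregation. Activity was the AMC fluorescence increase over 60 s after adding 2 uM Z-FR-AMC at pH 5.5.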
# Starred values were filed as active, the others as inactive; ? = inconclusive. The call rests on the fitted dose curve; in most records, active means well fitted curve in the direction sought with a large enough effect; inconclusive means small, poorly fitted or top-dose-only effect, or another doubt; inactive means no such curve, though single readings can be large; an effect the other way counts as inactive or inconclusive. Potency means the concentration at half of the fitted maximal effect.
SMILES,Cruzain inh noDet,Cruzain Triton
COc1ccc(COc2cc(-c3cccc(OC)c3)nc3ccc(NC(=O)c4ccc(OC)cc4)cc23)cc1,7.94µM*,2.2%
Clc1ccc(/C=C/c2nc3ccccc3[nH]2)c(Cl)c1,?,-7.5%
COc1cc2c(cc1NC(=O)COc1ccccc1OC)oc1ccccc12,-21.0%,9.1%
CCN1CCN(C(c2cccc(Cl)c2)c2c(O)cc(C)n(CCOC)c2=O)CC1 (stereo not drawn),?,1.0%
CC(C)(C)c1ccc(OCC(=O)Nc2ccc(S(=O)(=O)Nc3ncccn3)cc2)cc1,-1.5%,0.8%
Cc1ccccc1CN1CCCN(CC(=O)Nc2ccc3c(c2)OCCO3)S1(=O)=O,9.4%,-4.5%
CCCC1=NN2C(=N)/C(=C\c3cc(C)n(-c4cccc(C)c4)c3C)C(=O)N=C2S1,?,-10.2%
CCc1ccc(N2C(=O)CS(=O)(=O)C23C(=O)N(Cc2ccccc2)c2ccccc23)cc1 (stereo not drawn),2.51µM*,-4.4%
Cc1ccc(C(=O)CSc2nc3cc(S(=O)(=O)N4CCOCC4)ccc3o2)cc1,11.9%,1.2%
COc1cccc(NC(=O)CSc2nc3c([nH]c4ccccc43)c(=O)n2-c2cccc(Cl)c2)c1,-22.1%,-0.2%
CCN(CC)S(=O)(=O)c1ccc2c(c1)N(CC(=O)Nc1ccc(Cl)cc1)C(=O)C1CCCN21 (stereo not drawn),1.7%,-13.3%
Cc1ccc(-n2c(SCC(=O)NCc3ccc(F)cc3)nc3c([nH]c4ccccc43)c2=O)cc1,15.8µM*,-4.2%
CCOc1ccc(CNCc2c(C(=O)O)c(C)n(Cc3ccc(C)cc3)c2C)cc1,0.1%,-3.7%
COc1ccc(CNC(=O)Cn2ncc3c(=O)oc4ccccc4c32)c(OC)c1,-7.0%,0.1%
O=C(NC(=S)Nc1ccc(N2CCOCC2)c(Cl)c1)c1sc2ccccc2c1Cl,?,-4.6%
CCCCn1c(CCNC(=O)c2ccc(F)cc2)nc2ccccc21,9.2%,7.08µM*
CC1=C(C(=O)OC2CCCC2)C(c2ccc(F)cc2F)CC(=O)N1 (stereo not drawn),-1.4%,-3.8%
NC(=S)N/N=C\c1c2ccccc2cc2ccccc12,1µM*,0.891µM*
CCN(CC)C(=O)c1sc2c(c1C)c(=O)n(CCc1ccccc1)c(=O)n2Cc1cccc(Cl)c1,1.6%,1.0%
CC(C)n1c(SCC(=O)Nc2ccc(F)cc2)nc2c(oc3ccccc32)c1=O,-1.4%,1.6%
CCOc1ccc(Nc2sc(C(=O)c3ccc4c(c3)OCO4)c(N)c2S(=O)(=O)c2ccc(C)cc2)cc1,3.16µM*,-2.6%
COc1ccc(-c2nn(-c3ccccc3)cc2/C=C/C(=O)OCC(=O)Nc2cccc(C#N)c2)cc1,31.6µM*,-0.4%
CC1Cc2ccccc2N1C(=O)CSc1nnc2c(n1)[nH]c1ccccc12 (stereo not drawn),0.6%,-0.5%
Cc1cc(C(F)(F)F)nn1CC(=O)Nc1cccnc1,-5.6%,0.9%
Cc1ccc(C(=O)Nc2nc(-c3cc(Cl)sc3Cl)cs2)cc1,?,4.8%
SMILES,Cruzain inh noDet,Cruzain Triton
CCOc1ccc(C(=O)c2cn(CC(=O)Nc3cccc(OC)c3)c3cc4c(cc3c2=O)OCCO4)cc1,-13.9%,-3.3%
CCCCc1ccc(NC(=O)COc2ccc(C(=O)Nc3ccccc3C)cc2)cc1,31.6µM*,5.6%
c1ccc(CC2CCN(c3nc4ccccc4n4nnnc34)CC2)cc1,25.1µM*,-1.3%
CCOc1ccc(S(=O)(=O)NCCc2csc3nc(-c4ccc(F)cc4)nn23)cc1,5.6%,-5.4%
CC(C)=CCC1=C(O)c2ccccc2C(=O)C1=O,-5.6%,-5.2%
CC(=O)c1cccc(-n2c(=O)c3c4c(sc3n(Cc3cccc(C)c3)c2=O)CN(C(C)=O)CC4)c1,?,-0.8%
Cc1ccc(-n2nc(C)c3c(C)cc(=O)n(CC(=O)Nc4ccc(Br)cc4F)c32)cc1,-1.1%,-2.5%
Cc1ccc2c(c1)-c1c(ssc1=S)C(C)(C)N2C(=O)CSC1=NCCS1,?,-2.6%
COc1cc(C2C=C(C34CC5CC(CC(C5)C3)C4)NC(=S)N2)cc(OC)c1OC (stereo not drawn),?,1.2%
CC1CCc2c(sc(NC(=O)CSc3nc4c(c(C(F)(F)F)n3)CCc3ccccc3-4)c2C(N)=O)C1 (stereo not drawn),10µM*,-1.6%
CCOc1ccc(C(=O)NCC(c2ccc(Cl)cc2)N2CCCCC2)cc1 (stereo not drawn),-4.3%,0.1%
O=C(Nc1nccs1)c1cc2c(s1)-c1ccccc1OC2,?,-7.2%
COc1ccc(-n2c(CNc3ccc(C)cc3)nnc2SCC(=O)Nc2nc(-c3ccccc3)cs2)cc1,6.31µM*,2.2%
Cc1ccccc1-c1nc(-c2ccc(NC(=O)c3ccc4c(c3)OCO4)cc2)no1,7.94µM*,-1.4%
O=C(CSc1nnc2c(n1)[nH]c1ccccc12)OCc1ccccc1,25.1µM*,-3.3%
COc1ccc(CC(=O)Nc2ccc(-c3nc4ccccc4s3)cc2Cl)cc1OC,?,-0.5%
Cc1ccc(-c2noc(-c3ccc(N4CCCC4)c([N+](=O)[O-])c3)n2)cc1,5.0%,-5.6%
CCn1c2ccccc2c2cc(/C=N/n3cnnc3)ccc21,-7.0%,-10.9%
N#Cc1nc(-c2ccc(COc3ccccc3)o2)oc1NCc1ccccc1,-24.3%,-3.8%
COc1cc(NC(=O)COc2cccc(OC)c2)cc(OC)c1,-12.2%,-5.7%
O=C(Nc1nc(-c2ccc(S(=O)(=O)N3CCOCC3)cc2)cs1)c1ccccc1,-14.5%,-6.3%
CCc1nn(CC(=O)NCc2ccco2)c(=O)c2cc3c(OC)cccc3n12,-1.4%,-0.1%
Cc1ccc(S(=O)(=O)N/N=c2\oc3ccccc3cc2C(=O)Nc2cccc(C)c2)cc1,7.94µM*,-1.9%
CCS(=O)(=O)N1CCc2cc(C(=O)Nc3ccc(Br)cc3F)ccc21,-11.6%,8.2%
Cc1c(C(=O)NC(=S)Nc2ccc(NC(=O)c3cccs3)cc2)oc2ccccc12,12.6µM*,-1.6%
SMILES,Cruzain inh noDet,Cruzain Triton
CCN(CC)c1ccc(/C=C(/C#N)c2nc3ccc(C)cc3[nH]2)c(OC(C)C)c1,25.1µM*,1.8%
NNc1nc(Nc2ccccc2)nc(N2CCCCC2)n1,12.6µM*,-11.1%
Cc1ccc(NC(=O)c2nc[nH]c2C(=O)Nc2ccc(C)cc2)cc1,7.94µM*,3.3%
CCC(C)NC(=O)CSc1nc2cc3c(cc2c(=O)n1CCCCCC(=O)NCc1ccc(OC)cc1)OCO3 (stereo not drawn),-11.1%,0.6%
CCS(=O)(=O)Nc1ccc(-c2cn3c(C)csc3n2)cc1,-18.7%,-2.0%
COc1cc2nc3c(c([Si](C)(C)C(C)(C)C)c2cc1OC)Cn1c-3cccc1=O,-2.4%,1.4%
O=C(Cc1sc(-c2ccccc2Cl)nc1-c1ccccc1)Nc1ccc(F)cc1,15.8µM*,5.1%
O=C(CCN1C(=O)/C(=C\c2ccccc2Cl)SC1=S)N1CCN(c2ccccc2)CC1,15.8µM*,-1.5%
CCOC(=O)c1c(NC(=S)Nc2ccccc2)sc2c1CCCCC2,-14.9%,-4.7%
O=C(Cn1c(O)c(/C=C2\C=Nc3ccccc32)sc1=O)Nc1ccc2c(c1)OCO2,5.01µM*,-0.2%
CCN(CC)Cc1c(O)c(Cl)cc2c3c(c(=O)oc12)CCCC3,-22.0%,?
COc1ccc(/C=C2\SC(=NCc3ccccc3)NC2=O)cc1,4.2%,-8.2%
CCOc1ccccc1CNS(=O)(=O)c1ccc2[nH]c(=O)ccc2c1,-9.9%,-1.1%
N#C/C(=C\c1ccc(OC(=O)c2ccc(Cl)s2)cc1)c1nc2ccccc2[nH]1,3.98µM*,-24.8%

# Source: PubChem BioAssay
